Screening results deposited in PubChem BioAssay by several laboratories.
Sampled rows, rich in hits. Any-hit rate of the full collection: about 2.3%.
MEKK2 mut-MEK5 – MEK5 binding signal on mutant MEKK2 PB1, primary screen, biochemical, multiplex bead flow cytometry, Alexa488-MEK5 | percent response, % at 10 µM | 290,000 compounds, 0.35% hits | Alexa488-MEK5 binding to MEKK2 mutant; in the data active = percent response above about 24%, passing the limit was not always enough
MEKK3 PB1 HTS – modulators of MEKK3-MEK5 PB1 binding, primary screen, biochemical, wildtype MEKK3, multiplex bead flow cytometry, Alexa488-MEK5. Mitogen-activated protein kinase kinase kinase 3 (Homo sapiens), Q99759. bead-based flow cytometry, Alexa488-MEK5 binding to MEKK3; actives lie on both sides; 0 = blocked by unlabeled MEK5, 100 = vehicle. binding response (% of control), % at 10 µM. 290,000 compounds, 1.4% hits. AID 1529, 2009;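 active = binding response more than 3 SD above or below the average of its plate-row segment, actives on both sides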;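 also: Alexa488 bead fluorescence after subtracting the streptavidin-only scavenger bead signal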
MEKK2 WT-MEK5 – modulators of MEK5 binding to wildtype MEKK2, primary screen, biochemical, multiplex bead flow cytometry, Alexa488-MEK5. Mitogen-activated protein kinase kinase kinase 2 (Homo sapiens), Q9Y2U5. Alexa488-MEK5 binding to MEKK2 WT; actives lie on both sides. binding response (% of control), % at 10 µM. 290,000 compounds, 1.1% hits. AID 1531, 2009; in the data active = binding response below about 67% or above about 130%
UBC13 polyUb – UBC13 polyubiquitin chain formation inhibitors, primary screen, biochemical, TR-FRET, uHTS; inhibition, % at 20 µM; Ubiquitin-conjugating enzyme E2 N (Homo sapiens), P61088; 330,000 compounds, 0.47% hits; AID 485273, 2010; in the data active = inhibition above about 45%, passing the limit was not always enough
Target sequence (P61088 whole entry, looked up): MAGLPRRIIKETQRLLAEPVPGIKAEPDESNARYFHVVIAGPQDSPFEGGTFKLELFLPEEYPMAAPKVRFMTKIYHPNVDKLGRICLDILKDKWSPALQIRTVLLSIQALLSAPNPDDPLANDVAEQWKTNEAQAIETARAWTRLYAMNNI
MEKK2wt confirm – modulators of MEK5 binding to wildtype MEKK2, confirmation, biochemical, single concentration, multiplex bead flow cytometry; 5,900 compounds, 2.4% hits; binding response (% of control), % at 10 µM; Alexa488-MEK5 binding to MEKK2 WT; actives lie on both sides; shares compounds with MEKK3 PB1 HTS; in the data active = binding response below about 16% or above about 210%; inactive = in between
MEKK2mut confirm – mutant MEKK2 PB1-MEK5 binding signal retest – biochemical, single concentration, multiplex bead flow cytometry, confirmation; shares compounds with MEKK3 PB1 HTS; Alexa488-MEK5 binding to MEKK2 mutant; percent response, % at 10 µM; 5,900 compounds, 2% hits; AID 1893, 2009; in the data active = percent response mostly above about 71%, no sharp cut-off; inactive = mostly below about 38%;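 also: higher means compound restores mutant binding toward wildtype level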
MEKK3 confirm – MEKK3 wild-type PB1 binding to MEK5, inhibitors, confirmation, biochemical, bead multiplex flow cytometry, single concentration, wildtype; 5,900 compounds, 1.8% hits; binding response (% of control), % at 10 µM; shares compounds with MEKK3 PB1 HTS; Alexa488-MEK5 binding to MEKK3; active compounds read low;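 active = binding response below 72% of control, or above a set upper limit, though filed actives all read lower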;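 also: lower values mean stronger disruption of MEK5 binding to MEKK3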
Large screens that a line does not name were inactive (follow-up assays come after a bar, where shown); [ ] = another dose, or the depositor's remark.

O=C(COC(=O)/C=C/c1ccc(Cl)cc1)Nc1ccc2[nH]c(=O)[nH]c2c1	none (no result: MEKK2 mut-MEK5, MEKK3 PB1 HTS, MEKK2 WT-MEK5)
COC(=O)CSc1nc2[nH]ncc2c(=O)[nH]1	none
O=C(N/N=C/c1cccnc1)c1ccccc1[N+](=O)[O-]	MEKK3 PB1 HTS 58[inhibitor] | MEKK2wt confirm inactive | MEKK2mut confirm inactive | MEKK3 confirm inactive
O=S(=O)(Nc1ccc(Cl)cn1)c1ccc2c(c1)OCCO2	none (no result: MEKK2 mut-MEK5, MEKK3 PB1 HTS, MEKK2 WT-MEK5)
COc1cc(C(CCN2CCCCC2)c2c(OC)cc(OC)c3c(C)cc(=O)oc23)cc(OC)c1OC (centres undefined)	MEKK2 WT-MEK5 141 | MEKK2wt confirm inactive | MEKK2mut confirm inactive | MEKK3 confirm inactive
CC1CC(=O)C2=C(C1)Nc1ccccc1SC2c1ccc(F)cc1 (centres undefined)	MEKK3 PB1 HTS 130 | MEKK2wt confirm inactive | MEKK2mut confirm inactive | MEKK3 confirm inactive
COc1ccc(-c2cc(C(=O)N/N=C(\C)c3cccnc3)c3ccccc3n2)cc1	none
CC(Nc1ccccc1)c1ccncc1 (centres undefined)	MEKK3 PB1 HTS 133.0 | MEKK2wt confirm inactive | MEKK2mut confirm inactive | MEKK3 confirm inactive
COc1cscc1C(=O)O	none
Cc1ccc(C(=O)CNc2ccc(Cl)cc2)cc1	MEKK3 PB1 HTS 1.0[inhibitor], MEKK2 WT-MEK5 1.0[inhibitor] | MEKK2wt confirm inactive | MEKK2mut confirm inactive | MEKK3 confirm inactive
COc1ccccc1N1CCN(c2nc3ccccn3c(=O)c2C=O)CC1	none
COc1ccccc1CNC(=O)CSc1nnc2ccc(-c3cccnc3)nn12	MEKK2 mut-MEK5 171.0 | MEKK2wt confirm inactive | MEKK2mut confirm inactive | MEKK3 confirm inactive
N=c1c2c(ncn1Cc1ccco1)Oc1ccc3ccccc3c1C2c1ccccc1 (centres undefined)	none
N#Cc1ccc(-c2csc(NC(=O)c3cc(-c4cccs4)nc4ccccc34)n2)cc1	MEKK3 PB1 HTS 63[inhibitor], MEKK2 WT-MEK5 38[inhibitor] | MEKK2wt confirm inactive | MEKK2mut confirm inactive | MEKK3 confirm inactive
OC(COc1cccc2ccccc12)CN1CCN(c2cccc(Cl)c2)CC1 (centres undefined)	none
Cc1[nH]c2ccccc2c1C(=O)CN1CCCCC1CCO (centres undefined)	MEKK3 PB1 HTS 44.0[inhibitor] | MEKK2wt confirm inactive | MEKK2mut confirm inactive | MEKK3 confirm inactive
COc1ccc(Cl)cc1NC(=O)NC1CCCCC1	MEKK3 PB1 HTS 81[inhibitor] | MEKK2wt confirm inactive | MEKK2mut confirm inactive | MEKK3 confirm inactive
O=C(Nc1ccccc1N1CCCC1)c1ccc([N+](=O)[O-])cc1Cl	none
O=c1oc2ccccc2c(NCc2ccccc2F)c1[N+](=O)[O-]	MEKK3 PB1 HTS 136 | MEKK2wt confirm inactive | MEKK2mut confirm inactive | MEKK3 confirm inactive
Cc1ccc(N/C(CSC(N)=O)=N\S(=O)(=O)c2ccc(C)cc2)cc1	MEKK3 PB1 HTS 128 | MEKK2wt confirm inactive | MEKK2mut confirm inactive | MEKK3 confirm inactive
CCCN(CC(=O)Nc1ccc(C(N)=O)cc1)CC(=O)Nc1cc(Cl)ccc1Cl	none
